# Laboratory results from PubChem BioAssay (Tox21).
# “And” between values parts separate entries of the source, which are not always exact repeats. Equal entries are not always repeated. Results filed as inconclusive are left out. A call without a number means that no potency is given here. More than one record can exist for a structure, and the calls need not agree. The source made the active and inactive calls. Unless noted, calls come from the whole dose curve; as a rule, active = well fitted curve in the direction sought with a large enough effect in the repeat runs; inconclusive = weak or mixed curves; inactive = no such curve, though single readings can be large; an effect the other way counts as inactive or inconclusive.
# Columns and labels:
# [1] = qHTS assay to identify small molecule agonists of the vitamin D receptor (VDR) signaling pathway - cell viability counter screen (AID 743224); note: nearly all actives have a fitted effect of over 50% in size; note: potency is the fitted concentration of half-maximal effect
# Summary of the method: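 Plated VDR-bla cells (4 h, 37C) received compound, incubated 16 h, then LiveBLAzer substrate 2 h RT; CellTiter-Glo added afterwards, luminescence read at 30 min.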
# [2] = qHTS assay to identify small molecule antagonists of the vitamin D receptor (VDR) signaling pathway - cell viability counter screen (AID 743225); note: nearly all actives have a fitted effect of over 50% in size
# Summary of the method: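 Cytotoxicity counter screen read by CellTiter-Glo luminescence (30 min, room temperature) in the same wells as the VDR-bla antagonist readout. HEK 293T VDR-UAS-bla cells had 16 h at 37C with compound and 3 nM (final) 1-alpha,25-dihydroxyvitamin D3, then 2 h with FRET substrate.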
# [3] = qHTS assay to identify small molecule agonists of the NFkB signaling pathway - cell viability counter screen (AID 1159515; calls by dose curve; note: nearly all actives have a fitted effect of over 55% in size)
# Summary of the method: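 Using the same wells as the NFkB reporter read, ME-180 NFkB-bla cells given compounds for 5 hr were assessed for viability via CellTiter-Glo, with luminescence taken after a 30 min room-temperature incubation.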
# [4] = qHTS assay to identify small molecule agonists of the endoplasmic reticulum stress response signaling pathway (AID 1159516; active = well fitted activation curve with a large enough effect in the signal ratio in the repeat runs, not every such curve was filed as active; the % refers to the signal ratio)
# Summary of the method: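 An ESRE-bla HeLa cell assay: compounds were pin-transferred from DMSO onto overnight-plated cells and left 5 hr at 37 C. Substrate was then loaded for 2 hr at room temperature before reading fluorescence at 460 nm and 530 nm.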
# [5] = qHTS assay to identify small molecule agonists of the endoplasmic reticulum stress response signaling pathway - cell viability counter screen (AID 1159517; calls by dose curve;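 note: HeLa cells carrying an ER stress response element beta-lactamase reporter; nearly all actives have a fitted effect of over 50% in size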)
# Summary of the method: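 Luminescence readout: CellTiter-Glo, 30 min RT, same wells as the ESRE-bla reporter read. HeLa ESRE-bla, 1,500 cells/well, o/n 37 C; cpd 5 hr 37 C/5% CO2.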
# [6] = qHTS assay to identify small molecule antagonists of the retinoid-related orphan receptor gamma (ROR-gamma) signaling pathway - cell viability counter screen (AID 1159520); note: nearly all actives have a fitted effect of over 50% in size
# Summary of the method: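 Tet-on ROR gamma CHO cells (1,000/well) were plated 4 hr, given compounds in DMSO for 2 hr at 37 C, then induced with 1 uM final doxycycline for 16 hr. Viability was read as ATP by CellTiter-Glo luminescence after 30 min.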
# [7] = target: Nuclear receptor ROR-gamma (Homo sapiens) (UniProt P51449); experiment: qHTS assay to identify small molecule antagonists of the retinoid-related orphan receptor gamma (ROR-gamma) signaling pathway (AID 1159521; note: nearly all actives have a fitted effect of over 50% in size; note: potency is the fitted concentration of half-maximal effect)
# Summary of the method: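 Antagonist read-out: drop in luminescence (ONE-Glo) from an RORE-LUC reporter in CHO cells with doxycycline-inducible ROR-gamma; 2 hr compound pretreatment, 1 uM doxycycline, 16 hr incubation at 37 C.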
# [8] = qHTS assay to identify small molecule agonists of the AP-1 signaling pathway - cell viability counter screen (AID 1159525; calls by dose curve; note: nearly all actives have a fitted effect of over 55% in size)
# Summary of the method: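 ME-180 AP-1-bla, 2500 cells/well, Opti-MEM + 0.5% dialyzed FBS; overnight 37 °C; cpd 15-pt titration, 5 h 37 °C; CellTiter-Glo 30 min RT; luminescence read; normalised to TOAB and DMSO controls.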
# [9] = target: Retinoic acid receptor RXR-alpha (Homo sapiens) (UniProt P19793); experiment: qHTS assay to identify small molecule agonists of the RXR signaling pathway (AID 1159527; calls by dose curve; note: nearly all actives have a fitted effect of over 35% in size; note: potency is the fitted concentration of half-maximal effect)
# Retinoic acid receptor RXR-alpha (Homo sapiens), sequence (P19793 whole entry, looked up): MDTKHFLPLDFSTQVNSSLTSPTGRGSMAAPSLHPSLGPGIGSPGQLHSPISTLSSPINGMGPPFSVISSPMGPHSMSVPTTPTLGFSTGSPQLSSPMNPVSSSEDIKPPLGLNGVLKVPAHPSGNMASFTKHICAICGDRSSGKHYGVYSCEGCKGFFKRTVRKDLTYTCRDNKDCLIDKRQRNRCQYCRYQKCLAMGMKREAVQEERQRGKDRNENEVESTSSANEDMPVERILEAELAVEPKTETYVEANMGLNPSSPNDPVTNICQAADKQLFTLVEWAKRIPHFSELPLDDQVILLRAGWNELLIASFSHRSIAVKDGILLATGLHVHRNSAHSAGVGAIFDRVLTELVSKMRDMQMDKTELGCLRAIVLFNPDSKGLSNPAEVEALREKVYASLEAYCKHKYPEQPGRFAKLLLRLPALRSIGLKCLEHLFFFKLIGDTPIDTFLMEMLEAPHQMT
# Summary of the method: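 Agonist-mode beta-lactamase reporter assay: HEK 293T RXR-alpha-UAS-bla cells treated 16 hr at 37 C with compounds, 9-cis retinoic acid as positive control. LiveBLAzer FRET substrate, 405 nm excitation, 460/530 nm emission.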
# [10] = qHTS assay to identify small molecule antagonists of the retinoid acid receptor (RAR) signaling pathway - cell viability counter screen (AID 1159551); note: nearly all actives have a fitted effect of over 35% in size
# Summary of the method: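 Retinol-stimulated (1 uM final) C3RL4 cells, compound 6 h, 37 C; readout CellTiter-Glo luminescence (ATP) after 30 min RT incubation.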
# [11] = qHTS assay to identify small molecule antagonists of the retinoic acid receptor (RAR) signaling pathway (AID 1159552; note: nearly all actives have a fitted effect of over 50% in size; note: potency is the fitted concentration of half-maximal effect)
# Summary of the method: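 Luminescent RARE reporter read-out in C3RL4 cells: 6 hr co-treatment at 37 C of test compounds with retinol at 1 uM final. Cells plated overnight beforehand; luciferase reagent incubated 30 min at room temperature before reading.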
# [12] = qHTS assay to identify small molecule agonists of the AP-1 signaling pathway (AID 1159526; calls by dose curve)
# [13] = qHTS assay to identify small molecule agonists of the retinoic acid receptor (RAR) signaling pathway (AID 1159553); settings: C3RL4 RARE luciferase reporter, agonist, 6 h; activation: at 73.3 µM (top of the series) unless noted
# Summary of the method: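 Reporter readout comes from luciferase under RARE control in C3RL4 cells; compound exposure lasts 6 hr at 37 C in 5% CO2, and luminescence is recorded following a 30 min room-temperature incubation with reagent.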
# [14] = qHTS assay to identify small molecule agonists of the RXR signaling pathway - cell viability counter screen (AID 1159529); note: nearly all actives have a fitted effect of over 50% in size
# Summary of the method: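 CellTiter-Glo luminescence gave viability in the wells also read for beta-lactamase. Cells (RXR-alpha-UAS-bla HEK 293T, 2% charcoal-stripped FBS medium) had 5 hr plating, then 16 hr compound exposure at 37 C; tetraoctyl ammonium bromide served as positive control.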
# [15] = qHTS assay to identify small molecule antagonists of the estrogen related receptor (ERR) signaling pathway - cell viability counter screen (AID 1224818);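 note: viability measured after 17.5 h of compound exposure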
# Summary of the method: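 After a 6 h pre-incubation, ERR cells were dosed by pin tool with compounds, positive/negative controls or DMSO alone. Following 17.5 h at 37 C and 30 min with CellTiter-Fluor, fluorescence was recorded.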
# [16] = qHTS assay to identify small molecule antagonists of the estrogen related receptor signaling pathway with the pleiotropic PPARgamma coactivator (PGC) cell viability counter screen (AID 1224822;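 note: viability read after 17.5 h compound exposure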)
# Summary of the method: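 PGC/ERR cells were plated at 2,000 per well and allowed 6 h to settle before compound addition. Following 17.5 h at 37 C, CellTiter-Fluor reagent was added and fluorescence was read 30 min later.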
# [17] = qHTS assay to identify small molecule agonists of the estrogen related receptor (ERR) signaling pathway (AID 1224820)
# Summary of the method: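 ERR reporter cells (NTP line) plated 2,000/well, incubated 6 h at 37 C/5% CO2, then pinned with compounds in DMSO and held 18 h at 37 C. One-Glo added; luminescence read after 30 min at room temperature.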
# [18] = system: estrogen-related receptor alpha (ERRalpha) with PGC-1alpha coactivator, human; experiment: qHTS assay to identify small molecule antagonists of the estrogen related receptor signaling pathway with the pleiotropic PPARgamma coactivator (PGC) (AID 1224821; calls by dose curve)
# Summary of the method: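 Cells engineered for PGC/ERR signalling (line from NTP) were plated 6 h at 37 C/5% CO2, then exposed to DMSO-dissolved compound for 18 h at 37 C. Luciferase activity was read by One-Glo luminescence after 30 min at room temperature.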
# [19] = qHTS assay to identify small molecule agonists of the estrogen related receptor signaling pathway with the pleiotropic PPARgamma coactivator (PGC) (AID 1224823)
# Summary of the method: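 PGC/ERR reporter cells were seeded, rested 6 h at 37 C/5% CO2, then exposed to compounds in DMSO by pin transfer for 18 h at 37 C. Luciferase activity was read as luminescence after One-Glo reagent and 30 min at room temperature.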
Structure (SMILES),Potency [1],Potency [2],Potency [3],Potency [4],Potency [5],Potency [6],Potency [7],Potency [8],Potency [9],Potency [10],Potency [11],Potency [12],Potency [13],Potency [14],outcome [15],outcome [16],outcome [17],outcome [18],outcome [19]
Nc1ccc2c(O)cc(S(=O)(=O)O)cc2c1,inactive,inactive,inactive,inactive,inactive,inactive,9.7 µM (active) and 5.45 µM (active),inactive,inactive,inactive,inactive,–,–,–,–,–,–,–,–
C=CC(C)(O)CCC=C(C)C (stereo not drawn),inactive,inactive,inactive,inactive,inactive,inactive,–,inactive,–,inactive,inactive,inactive,inactive,–,–,–,–,–,–
CCCCCC=O,inactive,inactive,inactive,inactive,inactive,inactive,–,inactive,inactive,inactive,–,inactive,–,–,–,–,–,–,–
O=S1(=O)CCCO1,inactive,inactive,inactive,inactive,inactive,inactive,inactive,inactive,inactive,inactive,–,inactive,–,–,–,–,–,–,–
C[C@]12CC[C@@H]3c4ccc(O)cc4CC[C@H]3[C@@H]1CC[C@H]2O,inactive,inactive,inactive,inactive,inactive,inactive,17.5 µM (active),inactive,–,inactive,inactive and 27.3 µM (active),–,–,–,–,–,–,–,–
CC(=O)[C@H]1CC[C@H]2[C@@H]3CC=C4C[C@@H](O)CC[C@]4(C)[C@H]3CC[C@]12C,inactive,inactive,inactive,inactive,inactive,inactive,13.7 µM (active),inactive,–,inactive,–,inactive,–,–,–,–,–,–,–
C1CN(SSN2CCOCC2)CCO1,inactive,inactive,inactive,inactive,inactive,–,–,inactive,–,inactive,53.9 µM (active),–,inactive,–,–,–,–,–,–
CC/C=C\C/C=C\C/C=C\CCCCCCCC(=O)O,inactive and 49 µM (active),inactive,inactive,inactive,inactive,inactive,inactive,inactive,–,inactive,inactive,inactive,–,–,–,–,–,–,–
Cc1ccc(/C(=C\CN2CCCC2)c2ccccn2)cc1,inactive,inactive,inactive,inactive,inactive,inactive,–,inactive,inactive,inactive,–,–,–,inactive,inactive,inactive,–,–,–
ClC/C=C/CCl,inactive,inactive,inactive,inactive,inactive,inactive,–,inactive,inactive,inactive,inactive,inactive,–,–,–,–,–,–,–
c1ccc2c(c1)[nH]c1ccccc12,inactive,inactive,inactive,inactive,inactive,inactive,–,inactive,inactive,inactive,inactive,inactive,inactive,inactive,–,–,–,–,–
CCCCCCCCCCC(CO)CCCCCCCC (stereo not drawn),inactive,inactive,inactive,inactive,inactive,inactive,–,inactive,inactive,inactive,–,inactive,–,inactive,–,–,–,–,–
Nc1ccc2c(c1)C(=O)c1ccccc1C2=O,inactive,inactive,inactive,inactive,inactive,–,inactive,inactive,inactive,inactive,inactive,inactive,–,inactive,–,–,–,–,–
C=C[Si](OCCOC)(OCCOC)OCCOC,inactive,inactive,inactive,inactive,inactive,inactive,–,inactive,inactive,inactive,inactive,inactive,inactive,inactive,–,–,–,–,–
CC(C)(C)c1cccc(C(C)(C)C)c1O,inactive,inactive,inactive,inactive,inactive,inactive,–,inactive,–,inactive,inactive,inactive,–,–,–,–,–,–,–
CCCCCC1C(=O)CCC1CC(=O)OC (stereo not drawn),inactive,–,inactive,inactive,inactive,inactive,–,inactive,inactive,inactive,inactive,inactive,inactive,inactive,–,–,–,–,–
CC(=O)OC(C)C,inactive,inactive,inactive,inactive,–,inactive,inactive,inactive,inactive,inactive,inactive,inactive,inactive,inactive,–,–,–,–,–
C=CCNCC=C,inactive,inactive,inactive,inactive,inactive,inactive,–,inactive,inactive,inactive,inactive,inactive,–,–,–,–,–,–,–
Cc1ccc(S(=O)(=O)O)cc1C,inactive,inactive,inactive,inactive,inactive,inactive,–,inactive,inactive and 9.77 µM (active),inactive,inactive,inactive,inactive,inactive,–,–,–,–,–
C[C@]12CC[C@@H]3c4ccc(O)cc4CC[C@H]3[C@@H]1CC[C@@H]2O,inactive,inactive,inactive,inactive,inactive,inactive,27.3 µM (active),inactive,–,inactive,–,inactive,–,inactive,inactive,inactive,inactive,inactive,inactive
COCCOCCOCCO,inactive,inactive,inactive,–,inactive,inactive,inactive,inactive,inactive,inactive,inactive,inactive,inactive,inactive,–,–,–,–,–
